Experimental data: the supplement of paper PMC12067093, “Discovery and optimisation of a covalent ligand for TRIM25 and its application to targeted protein ubiquitination” (Chemical Science, 2025)
The full data set covers some 21,000 targets. This sample favours those with the largest changes.

Compound: Cc1cc(ccc1-c1ccccc1)C(=O)N1CCCN(CC1)C(=O)CCl [compound 10]
Assay: probe-labelled cysteine peptide fold change vs DMSO (competition) (log2 fold change); higher = less target engagement (more negative = stronger competition)
Details: THP-1, incubation time: 4 h
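Note: competitive profiling in live THP-1 cells: cysteine peptides tagged with an iodoacetamide desthiobiotin (IA-DTB) probe, intensity after compound treatment relative to DMSO-treated cells.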

“NUP205_Q92621_698_CEEYPLTR (UniProt Q92621)” was tested, and the “probe-labelled cysteine peptide fold change” value (10 µM) was 0.0608 and the “probe-labelled cysteine peptide fold change” value (50 µM) was -0.00172.

In the case of “NECTIN2_Q92692_238_ADGVTVTCK (UniProt Q92692)”, the “probe-labelled cysteine peptide fold change” value (10 µM) is reported as -0.148 and the “probe-labelled cysteine peptide fold change” value (50 µM) is reported as -0.394.

“PAK2_Q13177_352_ECLQALEFLHANQVIHR (UniProt Q13177)” was tested, and the “probe-labelled cysteine peptide fold change” value (10 µM) was 0.441 and the “probe-labelled cysteine peptide fold change” value (50 µM) was 0.0289.

In the case of “NFS1_Q9Y697_353_HHYPGCINLSFAYVEGESLLMALK (UniProt Q9Y697)”, the “probe-labelled cysteine peptide fold change” value (10 µM) is reported as 0.466 and the “probe-labelled cysteine peptide fold change” value (50 µM) is reported as 0.42.

For “NIPSNAP3A_Q9UFN0_135_QESEITYLVPWCK (UniProt Q9UFN0)”, the “probe-labelled cysteine peptide fold change” value (10 µM) was 0.151 and the “probe-labelled cysteine peptide fold change” value (50 µM) was 0.389.

In the case of “P4HTM_Q9NXG6_156_PLLFEIPGFLTDEECR (UniProt Q9NXG6)”, the “probe-labelled cysteine peptide fold change” value (10 µM) is reported as 0.372 and the “probe-labelled cysteine peptide fold change” value (50 µM) is reported as 0.492.

“NOP2_P46087_463_VLLDAPCSGTGVISK (UniProt P46087)” was tested, and the “probe-labelled cysteine peptide fold change” value (10 µM) was -0.0187 and the “probe-labelled cysteine peptide fold change” value (50 µM) was 0.0458.

In the case of “MYO9B_Q13459_1876_ITTCVEMLIK (UniProt Q13459)”, the “probe-labelled cysteine peptide fold change” value (10 µM) is reported as 0.0944 and the “probe-labelled cysteine peptide fold change” value (50 µM) is reported as -0.0605.

In the case of “NRAS_P01111_51_KQVVIDGETCLLDILDTAGQEEYSAMRDQYMR<|>HRAS_P01112_51_KQVVIDGETCLLDILDTAGQEEYSAMRDQYMR (UniProt P01112+P01111)”, the “probe-labelled cysteine peptide fold change” value (10 µM) is reported as -0.209 and the “probe-labelled cysteine peptide fold change” value (50 µM) is reported as -0.642.

For “NT5C3B_Q969T7_73_IISEECR (UniProt Q969T7)”, the “probe-labelled cysteine peptide fold change” value (10 µM) was -0.00671 and the “probe-labelled cysteine peptide fold change” value (50 µM) was 0.268.

With “NOL9_Q5SY16_637_TVNCLLVGAIAIPHCVLK (UniProt Q5SY16)” the “probe-labelled cysteine peptide fold change” value (10 µM) was -0.0765 and the “probe-labelled cysteine peptide fold change” value (50 µM) was -0.381.

For “OAT_P04181_93_YFDFLSSYSAVNQGHCHPK (UniProt P04181)”, the “probe-labelled cysteine peptide fold change” value (10 µM) was 0.0237 and the “probe-labelled cysteine peptide fold change” value (50 µM) was 0.0378.

In the case of “NFX1_Q12986_295_STCDSENLAVINK (UniProt Q12986)”, the “probe-labelled cysteine peptide fold change” value (10 µM) is reported as 0.0638 and the “probe-labelled cysteine peptide fold change” value (50 µM) is reported as -0.0574.

With “NT5DC1_Q5TFE4_139_YYFYDNYFDLPGALLCAR (UniProt Q5TFE4)” the “probe-labelled cysteine peptide fold change” value (10 µM) was 1.21 and the “probe-labelled cysteine peptide fold change” value (50 µM) was 1.46.

For “OSTC_Q9NRP0_14_VPFLVLECPNLK (UniProt Q9NRP0)”, the “probe-labelled cysteine peptide fold change” value (10 µM) was 0.025 and the “probe-labelled cysteine peptide fold change” value (50 µM) was -0.0744.

“P4HB_P07237_397_KNVFVEFYAPWCGHCK (UniProt P07237)” was tested, and the “probe-labelled cysteine peptide fold change” value (10 µM) was -0.644 and the “probe-labelled cysteine peptide fold change” value (50 µM) was -2.76.

“P3H1_Q32P28_568_LDTPLYFSYSHLVCR (UniProt Q32P28)” was tested, and the “probe-labelled cysteine peptide fold change” value (10 µM) was -0.35 and the “probe-labelled cysteine peptide fold change” value (50 µM) was 0.386.

“P4HB_P07237_53_YLLVEFYAPWCGHCK (UniProt P07237)” was tested, and the “probe-labelled cysteine peptide fold change” value (10 µM) was -1.15 and the “probe-labelled cysteine peptide fold change” value (50 µM) was -1.6.

“MYO6_Q9UM54_790_RVNHWLTCSR (UniProt Q9UM54)” was tested, and the “probe-labelled cysteine peptide fold change” value (10 µM) was 0.104 and the “probe-labelled cysteine peptide fold change” value (50 µM) was 0.475.

In the case of “NOTCH2_Q04721_427_GADCTEDVDECAMANSNPCEHAGK (UniProt Q04721)”, the “probe-labelled cysteine peptide fold change” value (10 µM) is reported as 0.149 and the “probe-labelled cysteine peptide fold change” value (50 µM) is reported as 0.115.

“NSDHL_Q15738_86_FFLGDLCSR (UniProt Q15738)” was tested, and the “probe-labelled cysteine peptide fold change” value (10 µM) was -0.104 and the “probe-labelled cysteine peptide fold change” value (50 µM) was 0.0788.

With “PARP14_Q460N5_509_VTQHLCLK (UniProt Q460N5)” the “probe-labelled cysteine peptide fold change” value (10 µM) was 0.0914 and the “probe-labelled cysteine peptide fold change” value (50 µM) was 0.48.

In the case of “NFKB1_P19838_61_YVCEGPSHGGLPGASSEK (UniProt P19838)”, the “probe-labelled cysteine peptide fold change” value (10 µM) is reported as 0.0894 and the “probe-labelled cysteine peptide fold change” value (50 µM) is reported as -0.824.

With MYO6_Q9UM54_321_MCTAMK (UniProt Q9UM54) the “probe-labelled cysteine peptide fold change” value (10 µM) was 0.00117 and the “probe-labelled cysteine peptide fold change” value (50 µM) was -0.218.

In the case of “NUMA1_Q14980_961_QFCSTQAALQAMER (UniProt Q14980)”, the “probe-labelled cysteine peptide fold change” value (10 µM) is reported as -0.0783 and the “probe-labelled cysteine peptide fold change” value (50 µM) is reported as -1.25.

In the case of “PAICS_P22234_266_SESQCR (UniProt P22234)”, the “probe-labelled cysteine peptide fold change” value (10 µM) is reported as 0.613 and the “probe-labelled cysteine peptide fold change” value (50 µM) is reported as 1.39.

“NR2F6_P10588_316_AIALFTPDACGLSDPAHVESLQEK (UniProt P10588)” was tested, and the “probe-labelled cysteine peptide fold change” value (10 µM) was -0.711 and the “probe-labelled cysteine peptide fold change” value (50 µM) was -1.1.

“NUBP1_P53384_8_MEEVPHDCPGADSAQAGR (UniProt P53384)” was tested, and the “probe-labelled cysteine peptide fold change” value (10 µM) was 1.37 and the “probe-labelled cysteine peptide fold change” value (50 µM) was 1.35.

In the case of “PA2G4_Q9UQ80_85_GIAFPTSISVNNCVCHFSPLK (UniProt Q9UQ80)”, the “probe-labelled cysteine peptide fold change” value (10 µM) is reported as 0.203 and the “probe-labelled cysteine peptide fold change” value (50 µM) is reported as -0.024.

“NOMO3_P69849_565_ISIMHEDWCWK<|>NOMO1_Q15155_565_ISIMHEDWCWK<|>NOMO2_Q5JPE7_565_ISIMHEDWCWK (UniProt Q5JPE7+Q15155+P69849)” was tested, and the “probe-labelled cysteine peptide fold change” value (10 µM) was 0.0786 and the “probe-labelled cysteine peptide fold change” value (50 µM) was 0.28.

In the case of “PALD1_Q9ULE6_65_VAPVVITYNCK (UniProt Q9ULE6)”, the “probe-labelled cysteine peptide fold change” value (10 µM) is reported as 0.106 and the “probe-labelled cysteine peptide fold change” value (50 µM) is reported as -0.15.

With “PARK7_Q99497_53_DVVICPDASLEDAK (UniProt Q99497)” the “probe-labelled cysteine peptide fold change” value (10 µM) was -0.432 and the “probe-labelled cysteine peptide fold change” value (50 µM) was 0.291.

With “PALD1_Q9ULE6_382_AITACAELHDLK (UniProt Q9ULE6)” the “probe-labelled cysteine peptide fold change” value (10 µM) was -0.02 and the “probe-labelled cysteine peptide fold change” value (50 µM) was -0.092.

With “NACC2_Q96BF6_393_NTLANSCGTGIR<|>NACC1_Q96RE7_416_NTLANSCGTGIR (UniProt Q96RE7+Q96BF6)” the “probe-labelled cysteine peptide fold change” value (10 µM) was -0.485 and the “probe-labelled cysteine peptide fold change” value (50 µM) was 0.031.
